Where a structure was tested more than once in an assay, its records may differ in their call. Active and inactive are the calls of the source. Rule for the calls: active = hit-call score of the fitted dose curve at least 0.9, where 1 is the maximum; inactive = score below 0.9.
read-out: Nuclear factor erythroid 2-related factor 2 (Homo sapiens) (UniProt Q16236); experiment: LTEA_HepaRG_NFE2L2: Life Technologies and Expression Analysis (LTEA) Assay for Nuclear factor erythroid 2-related factor 2 (NFE2L2) Transcription Factor using HepaRG (AID 2283527); settings: mRNA level, 48 h; actives raise or lower the signal;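 for outcome: TaqMan qRT-PCR transcript level normalised to ACTB GAPDH and POLR2A housekeeping genes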
Description: LTEA_HepaRG is a cell based, multiplexed-readout assay that uses HepaRG, a human liver cell line, with measurements taken at 48 hours after chemical dosing on a 96-well plate.LTEA_HepaRG_NFE2L2 is one of 102 assay component(s) measured in the LTEA HepaRG cell culture assay. It is a marker of Inflammation/injury.Data from the assay component LTEA_HepaRG_NFE2L2 was analyzed into 1 endpoint. This assay endpoint, LTEA_HepaRG_NFE2L2, was analyzed with bidirectional fitting relative to DMSO as the negative control and baseline of activity. Using a type of inducible reporter, measures of mRNA induction for gain or loss-of-signal activity can be used to understand regulation of transcription factor activity. To generalize the intended target to other relatable targets, this assay endpoint is annotated to the dna binding intended target family, where the subfamily is basic leucine zipper.
A total of 1060 chemcials from the ToxCast library were tested in eight-point concentration-response experiments. Cell culture and cytotoxicity assays were conducted at Thermo Fisher Scientific's Custom Services facility (Madison, WI). A single lot of human HepaRG cells (Thermo Fisher Scientific, Frederick, MD) was used for the cell culture experiments. 96-well format collagen type I coated plates of human HepaRG cells were prepared using established methods. Briefly, cryopreserved HepaRG cells were thawed, plated at a density of approximately 100,000 cells/well in HepaRG Thaw, Plate, and General Purpose media (HPRG770, Thermo Fisher Scientific), and incubated for 48 hours. 0.5% DMSO was selected as vehicle control to balance the requisite need of DMSO in HepaRG cultures to maintain differentiation (for example, baseline metabolism, proportions of hepatocytes vs. cholangiocytes), while enabling further hepatic receptor pathway activation (for example, PXR and CAR) in response to chemical exposure. 48 hours after plating, the culture medium was replaced with HepaRG Serum-Free Incudtion Media. Cells were exposed to each test chemical in duplicate and maintained in CO2 incubators for another 48 hours. Chemical plates were thawed to room temperature and 200x concentrations of treatment groups were prepared. 8-point conentration-reponse curves were made with the highest exposure at 100 uM, followed by half-log dilutions, all in 0.5% DMSO. Each test plate contained variouse controls, induction positive controls (1mM phenobarbital), cytotoxicity positive controls ([…] aflatoxin B1), vehicle controls (0.5% DMSO), and total lysis controls (0.5% DMSO). Cell morphology images were taken using an Essen IncuCyte FLR automated microscope, with six 96-well plates imaged in about 24 minutes. Images were captured and exported and JPEG files. Spent culture media was transfered to black-well plates for the LDH assay, and remaining media was sorted at -80 C for later use. Cells were treated with RLT buffer and frozen until shipped for gene expression analysis. Total RNA was isolated from the cell suspension in 75 uL of Buffer RLT (Qiagen, Germantown, MD 20874) by Quintiles/Expression Analysis (Durham, NC) using a custom isolation procedure. Total RNA from each plate well was transferred to a preamplification plate. Fluidigm's 96.96 Dynamic ArrayTM (Fluidigm, Amsterdam, the Netherlands) technology was used for gene expression analyses by quantitative reverse transcription polymerase chain reaction (qRT-PCR, performed by Quintiles/Expression Analysis, Durham, NC)89. Standard TaqManTM Assays (Applied Biosystems/ThermoFisher Scientific, Foster City, CA) were used to assess the expression of 93 genes selected based on their selectivity and sensitivity to important hepatic receptors known to be modulated by environmental chemicals; importance in human hepatocyte functionality; and hepatotoxicity. […]

Sequence of Nuclear factor erythroid 2-related factor 2 (Homo sapiens) (Q16236 whole entry, looked up): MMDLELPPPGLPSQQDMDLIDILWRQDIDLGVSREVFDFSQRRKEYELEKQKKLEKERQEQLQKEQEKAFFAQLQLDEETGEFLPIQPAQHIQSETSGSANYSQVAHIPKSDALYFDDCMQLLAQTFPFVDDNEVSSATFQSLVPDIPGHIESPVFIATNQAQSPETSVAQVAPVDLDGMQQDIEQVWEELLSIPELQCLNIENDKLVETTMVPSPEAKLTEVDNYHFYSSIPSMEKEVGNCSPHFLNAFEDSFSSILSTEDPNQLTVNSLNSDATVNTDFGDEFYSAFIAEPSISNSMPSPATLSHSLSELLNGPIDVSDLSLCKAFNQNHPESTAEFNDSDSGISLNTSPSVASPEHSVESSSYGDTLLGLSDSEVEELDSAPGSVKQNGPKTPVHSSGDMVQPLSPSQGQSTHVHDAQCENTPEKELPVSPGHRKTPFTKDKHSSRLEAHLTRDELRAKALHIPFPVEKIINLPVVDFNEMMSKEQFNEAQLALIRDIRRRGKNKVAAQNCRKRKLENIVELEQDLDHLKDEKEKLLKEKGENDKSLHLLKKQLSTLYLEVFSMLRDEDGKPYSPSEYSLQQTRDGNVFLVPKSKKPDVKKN

Row | Compound | outcome | AC50
1 | CCCCCCCCc1ccc(O)cc1 | inactive | 
2 | O=C(O)C(F)(F)C(F)(F)C(F)(F)C(F)(F)C(F)(F)C(F)(F)C(F)(F)C(F)(F)C(F)(F)C(F)(F)F | inactive | 
3 | CC(C)(OO)c1ccccc1 | inactive | 
4 | C[C@@H]1C[C@@H]([C@H](O)CC2CC(=O)NC(=O)C2)C(=O)[C@@H](C)C1 |  | 30.3 µM (active)
5 | NC(=O)O | inactive | 
6 | CN(C)N=O | inactive | 
7 | Cc1ccccc1N | inactive | 
8 | C=C(C)C(=O)[O][Sn]([CH2]CCC)([CH2]CCC)[CH2]CCC |  | 61.3 µM (active)
9 | CCOP(=S)(OCC)SCSP(=S)(OCC)OCC | inactive | 
10 | C=CC(=O)OCCCCCC(C)C | inactive | 
11 | COc1cc(-c2ccc(N)c(OC)c2)ccc1N | inactive | 50 µM (active)
12 | C[C@]12CCC(=O)C[C@@H]1CC[C@@H]1[C@@H]2CC[C@]2(C)[C@@H](O)CC[C@@H]12 | inactive | 
13 | CC(C)(C)c1cc(O)ccc1O | inactive | 
14 | O=C1C2(Cl)C3(Cl)C4(Cl)C(Cl)(Cl)C5(Cl)C3(Cl)C1(Cl)C5(Cl)C24Cl (configuration not stated) |  | 92.1 µM (active)
15 | O=C(Nc1ccc2[nH]ccc2c1)c1cc2cc(F)ccc2n1Cc1cccc(F)c1 |  | 47.1 µM (active)
16 | CC(C)(C)CC(C)(C)c1ccc(O)cc1 | inactive | 

Row | Compound | outcome | AC50
17 | CCC(C)(C)c1ccc(O)c(C(C)(C)CC)c1 | inactive | 
18 | O=C(O)C(F)(F)C(F)(F)C(F)(F)C(F)(F)C(F)(F)C(F)(F)F | inactive | 
19 | O=[N+]([O-])c1ccc(O)c([N+](=O)[O-])c1 |  | 12.7 µM (active)
20 | O=C(O)C(Cl)(Cl)Cl | inactive | 
21 | CCN1CCC2(CC1)COc1cc3c(cc12)N(C(=O)c1ccc(-c2ccc(-c4nnc(C)o4)cc2C)cc1)CC3 | inactive | 
22 | ClCC(Cl)CCl | inactive | 
23 | CC(C)(c1ccccc1)c1ccc(O)c(C(C)(C)c2ccccc2)c1 |  | 50 µM (active)
24 | O=c1[nH]c(=O)[nH]c(=O)[nH]1 | inactive | 
25 | ClC1(Cl)C2(Cl)C3(Cl)C4(Cl)C(Cl)(Cl)C5(Cl)C3(Cl)C1(Cl)C5(Cl)C24Cl (configuration not stated) | inactive | 
26 | CCOP(=S)(OCC)Oc1nc(Cl)c(Cl)cc1Cl | inactive | 
27 | CC(=O)[O][Hg][c]1ccccc1 |  | 23.4 µM (active)
28 | CC12CC1(C)C(=O)N(c1cc(Cl)cc(Cl)c1)C2=O (configuration not stated) | inactive | 
29 | Cn1sc(Cl)cc1=O | inactive | 
30 | CCC(=O)C(CC(C)N(C)C)(c1ccccc1)c1ccccc1 (configuration not stated) | inactive | 
31 | Oc1cccc2cccnc12 | inactive | 

— PubChem BioAssay (EPA / NIEHS)
